Results published in PubChem BioAssay AID1159580 (chemical genetic matrix, 2015).
Out of some 5,500 compounds screened, about 2,000 (36%) were called active. About 18% were inconclusive and are not listed. No stated cut-off is given here; in the data, active means normalized growth mostly below about 0.91 (no sharp cut-off); inconclusive means no clear call, values can overlap the other calls; inactive means mostly above about 0.92. Some of the results follow.

Assay: chemical genetic growth profiling, strain panel (AID 1159580);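 further: tested at 20 µM; growth read once vehicle control cultures reached saturation at 30 °C; 1 = growth at the plate median or of vehicle wells; lower values mean less growth of the strain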
Settings: growth OD

Measured: normalized growth

Clc1ccc(CSC(Cn2ccnc2)c2ccc(Cl)cc2Cl)cc1 (stereo not given)
active: S. cerevisiae deletion strains, locus YJR075W, strain HOC1, hits give low values 0.0603 | S. cerevisiae deletion strains, locus YKL009W, strain mrt4, hits give low values 0.0877 | S. cerevisiae deletion strains, locus YKL068W, hits give low values 0.0746 | S. cerevisiae deletion strains, locus YKL085W, strain MDH1 (second series), hits give low values 0.0615 | S. cerevisiae deletion strains, locus YKL085W, strain MDH1, hits give low values 0.0615 | S. cerevisiae deletion strains, locus YKL160W, strain elf1, hits give low values 0.065 | S. cerevisiae deletion strains, locus YKL190W, strain CNB1, hits give low values 0.0451 | S. cerevisiae deletion strains, locus YKR001C, strain vps1, hits give low values 0.0681 | S. cerevisiae deletion strains, locus YKR026C, strain gcn3, hits give low values 0.0654 | S. cerevisiae deletion strains, locus YKR091W, strain srl3, hits give low values 0.0606 | S. cerevisiae deletion strains, locus YLL001W, strain dnm1, hits give low values 0.0654 | S. cerevisiae deletion strains, locus YLL026W, hits give low values 0.0574 | S. cerevisiae deletion strains, locus YLL041C, strain sdh2, hits give low values 0.0577 | S. cerevisiae deletion strains, locus YLR027C, strain aat2, hits give low values 0.0604 | S. cerevisiae deletion strains, locus YLR039C, strain RIC1, hits give low values 0.079 | S. cerevisiae deletion strains, locus YLR058C, strain SHM2, hits give low values 0.0452 | S. cerevisiae deletion strains, locus YLR102C, strain apc9, hits give low values 0.0588 | S. cerevisiae deletion strains, locus YLR113W, strain HOG1, hits give low values 0.116 | S. cerevisiae deletion strains, locus YLR221C, strain rsa3, hits give low values 0.0604 | S. cerevisiae deletion strains, locus YLR258W, strain gsy2, hits give low values 0.0614 | S. cerevisiae deletion strains, locus YLR262C, strain YPT6 (second series), hits give low values 0.0789 | S. cerevisiae deletion strains, locus YLR262C, strain YPT6, hits give low values 0.103 | S. cerevisiae deletion strains, locus YLR268W, strain sec22, hits give low values 0.0568 | S. cerevisiae deletion strains, locus YLR320W, strain mms22, hits give low values 0.0761 | S. cerevisiae deletion strains, locus YLR330W, strain CHS5, hits give low values 0.0514 | S. cerevisiae deletion strains, locus YLR342W, strain FKS1 (second series), hits give low values 0.0606 | S. cerevisiae deletion strains, locus YLR342W, strain FKS1, hits give low values 0.0676 | S. cerevisiae deletion strains, locus YLR357W, strain rsc2, hits give low values 0.12 | S. cerevisiae deletion strains, locus YLR370C, strain arc18, hits give low values 0.0635 | S. cerevisiae deletion strains, locus YLR371W, strain rom2, hits give low values 0.0606 | S. cerevisiae deletion strains, locus YLR384C, strain iki3, hits give low values 0.0593 | S. cerevisiae deletion strains, locus YLR418C, strain cdc73, hits give low values 0.0853 | S. cerevisiae deletion strains, locus YML016C, strain PPZ1, hits give low values 0.0444 | S. cerevisiae deletion strains, locus YML032C, strain rad52, hits give low values 0.0643 | S. cerevisiae deletion strains, locus YML120C, strain ndi1, hits give low values 0.0571 | S. cerevisiae deletion strains, locus YML124C, strain tub3, hits give low values 0.0572 | S. cerevisiae deletion strains, locus YMR058W, strain fet3, hits give low values 0.0638 | S. cerevisiae deletion strains, locus YMR078C, strain ctf18, hits give low values 0.0695 | S. cerevisiae deletion strains, locus YMR125W, strain sto1, hits give low values 0.0785 | S. cerevisiae deletion strains, locus YMR129W, hits give low values 0.0574 | S. cerevisiae deletion strains, locus YMR205C, strain PFK2, hits give low values 0.0897 | S. cerevisiae deletion strains, locus YMR223W, strain ubp8, hits give low values 0.0591 | S. cerevisiae deletion strains, locus YMR231W, strain pep5, hits give low values 0.146 | S. cerevisiae deletion strains, locus YMR263W, strain SAP30, hits give low values 0.0544 | S. cerevisiae deletion strains, locus YMR307W, strain GAS1, hits give low values 0.12 | S. cerevisiae deletion strains, locus YNL067W, strain RPL9B, hits give low values 0.0471 | S. cerevisiae deletion strains, locus YNL071W, strain lat1, hits give low values 0.0619 | S. cerevisiae deletion strains, locus YNL128W, strain TEP1, hits give low values 0.0608 | S. cerevisiae deletion strains, locus YNL183C, strain NPR1, hits give low values 0.000263 | S. cerevisiae deletion strains, locus YNL209W, strain ssb2, hits give low values 0.0676 | S. cerevisiae deletion strains, locus YNL233W, strain BNI4, hits give low values 0.0515 | S. cerevisiae deletion strains, locus YNL248C, strain rpa49, hits give low values 0.0789 | S. cerevisiae deletion strains, locus YNL250W, strain rad50, hits give low values 0.0722 | S. cerevisiae deletion strains, locus YNL271C, strain bni1, hits give low values 0.0682 | S. cerevisiae deletion strains, locus YNL298W, strain CLA4, hits give low values 0.0628 | S. cerevisiae deletion strains, locus YNL307C, strain MCK1, hits give low values 0.0686 | S. cerevisiae deletion strains, locus YNL322C, strain KRE1 (second series), hits give low values 0.0666 | S. cerevisiae deletion strains, locus YNL322C, strain KRE1, hits give low values 0.045 | S. cerevisiae deletion strains, locus YNR049C, strain mso1, hits give low values 0.0586 | S. cerevisiae deletion strains, locus YNR052C, strain pop2, hits give low values 0.0598 | S. cerevisiae deletion strains, locus YOL006C, strain TOP1, hits give low values 0.0991 | S. cerevisiae deletion strains, locus YOL012C, strain htz1 0.137 | S. cerevisiae deletion strains, locus YOL147C, strain pex11, hits give low values 0.0557 | S. cerevisiae deletion strains, locus YOR001W, strain rrp6, hits give low values 0.0726 | S. cerevisiae deletion strains, locus YOR061W, strain CKA2, hits give low values 0.0436 | S. cerevisiae deletion strains, locus YOR069W, strain VPS5, hits give low values 0.0456 | S. cerevisiae deletion strains, locus YOR070C, strain gyp1, hits give low values 0.0632 | S. cerevisiae deletion strains, locus YOR080W, strain dia2, hits give low values 0.0638 | S. cerevisiae deletion strains, locus YOR083W, strain WHI5, hits give low values 0.0689 | S. cerevisiae deletion strains, locus YOR106W, strain vam3, hits give low values 0.0699 | S. cerevisiae deletion strains, locus YOR136W, strain idh2, hits give low values 0.0693 | S. cerevisiae deletion strains, locus YOR144C, strain elg1, hits give low values 0.0562 | S. cerevisiae deletion strains, locus YOR184W, strain ser1, hits give low values 0.0618 | S. cerevisiae deletion strains, locus YOR231W, strain MKK1, hits give low values 0.102 | S. cerevisiae deletion strains, locus YOR265W, strain rbl2, hits give low values 0.0591 | S. cerevisiae deletion strains, locus YOR270C, strain vph1, hits give low values 0.111 | S. cerevisiae deletion strains, locus YOR290C, strain snf2, hits give low values 0.0745 | S. cerevisiae deletion strains, locus YOR316C, strain cot1, hits give low values 0.0584 | S. cerevisiae deletion strains, locus YPL051W, strain arl3, hits give low values 0.0666 | S. cerevisiae deletion strains, locus YPL078C, strain atp4, hits give low values 0.0762 | S. cerevisiae deletion strains, locus YPL106C, strain sse1, hits give low values 0.0973 | S. cerevisiae deletion strains, locus YPL240C, strain hsp82, hits give low values 0.0582 | S. cerevisiae deletion strains, locus YPL241C, strain CIN2, hits give low values 0.0455 | S. cerevisiae deletion strains, locus YPL256C, strain CLN2, hits give low values 0.113 | S. cerevisiae deletion strains, locus YPR119W, strain clb2, hits give low values 0.061 | S. cerevisiae deletion strains, locus YPR141C, strain kar3, hits give low values 0.0736 | S. cerevisiae deletion strains, locus YPR163C, strain tif3, hits give low values 0.067 | S. cerevisiae deletion strains, locus YPR167C, strain met16, hits give low values 0.0596 | S. cerevisiae deletion strains, strain wtn01, hits give low values 0.0571 | S. cerevisiae strains, strain wild type, hits give low values 0.0459
